Results as given in PubChem BioAssay (NCATS).
Results filed as inconclusive are left out. Calls of active or inactive are those of the source. The call rests on the fitted dose curve; in most records, active means well fitted curve in the direction sought with a large enough effect; inconclusive means small, poorly fitted or top-dose-only effect, or another doubt; inactive means no such curve, though single readings can be large; an effect the other way counts as inactive or inconclusive.

Key:
[1] = Cellular Toxicity (caspase-3) NIH 3T3 (AID 666);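 further: caspase signal read after 16 h compound exposure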
Outline: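 Cells were plated at 1000 per well and incubated 5 hr at 37°C, then compound was added for 16 hr. Caspase-Glo 3/7 reagent followed for 20 min at room temperature before luminescence was read.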

[2] = Cellular Toxicity (caspase-3) Renal Proximal Tubule (AID 667);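 further: cells exposed to compound for 16 hours at 37 °C before detection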
Outline: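 Primary rat proximal tubule cells, 1000/well, 5 h plating at 37 °C, then compound 16 h at 37 °C. Caspase-Glo 3/7 reagent, 1 h RT, luminescence. Normalized to DMSO (basal) and 10 uM staurosporine (100%); Hill-fit AC50.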

[3] = molecular target: Cytochrome P450 3A4 (Homo sapiens) (UniProt P08684); assay: qHTS Assay for Inhibitors and Substrates of Cytochrome P450 3A4 (AID 884); further: series mostly up to about 57 µM; nearly all actives have a fitted effect of over 50% in size
Sequence of Cytochrome P450 3A4 (Homo sapiens) (P08684 whole entry, looked up): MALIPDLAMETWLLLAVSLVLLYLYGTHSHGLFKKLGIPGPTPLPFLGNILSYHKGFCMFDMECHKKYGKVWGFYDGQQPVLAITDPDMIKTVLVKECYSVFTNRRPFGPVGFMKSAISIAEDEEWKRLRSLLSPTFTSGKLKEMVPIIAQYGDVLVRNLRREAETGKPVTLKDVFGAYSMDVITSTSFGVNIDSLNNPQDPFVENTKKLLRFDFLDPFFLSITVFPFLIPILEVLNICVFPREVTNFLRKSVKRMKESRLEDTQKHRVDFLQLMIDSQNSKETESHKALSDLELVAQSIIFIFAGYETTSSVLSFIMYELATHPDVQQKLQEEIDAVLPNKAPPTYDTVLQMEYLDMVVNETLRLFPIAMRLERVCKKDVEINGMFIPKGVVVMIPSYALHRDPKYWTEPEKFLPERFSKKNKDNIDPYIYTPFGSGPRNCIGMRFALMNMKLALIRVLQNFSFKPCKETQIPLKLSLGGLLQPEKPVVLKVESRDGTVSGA
Outline: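 Luminescent readout of luciferin produced by CYP3A4 (20 nM) dealkylation of Luciferin-PPXE, 25 uM (its KM). NADPH-driven reaction ran 60 min at RT after 10 min compound preincubation; data scaled to 57 uM ketoconazole as 100% inhibition.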

[4] = Cell Viability - LYMP2-001 (AID 921); further: series mostly up to about 92 µM; nearly all actives have a fitted effect of over 70% in size
Outline: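 Human lymphoblastoid cells (Coriell), 2500 per well, were preincubated 5 hr at 37 C, then exposed to compounds in complete medium for 24 hr at 37 C. Cellular ATP was read by CellTiter-Glo luminescence; AC50 from Hill fits of concentration-response data.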

[5] = MultiTox-Fluor Cytotoxicity Assay - LYMP1-001 - Dead Cells (AID 946)
Outline: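 AC50 from Hill fit of concentration-response; data normalized to DMSO (basal) and 15 uM tetraoctylammonium bromide (100%). LYMP1-001 lymphoblastoid cells, 2500/well, 16 hr compound at 37 C; dead-cell protease fluorescence, Ex/Em 485/520.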

[6] = MultiTox-Fluor Cytotoxicity Assay - LYMP1-001 - Live Cells (AID 947)
[7] = Cell Viability - LYMP1-002 - Assay at 16 hr (AID 948)
Outline: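 Human lymphoblastoid cells (LYMP1-002), 2500/well, were preincubated 5 hr at 37 C, then exposed to compounds for 16 hr at 37 C in complete medium. Cellular ATP was read by CellTiter-Glo luminescence after 30 min at room temperature; AC50 from Hill fits.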

[8] = MultiTox-Fluor Cytotoxicity Assay - LYMP1-002 - Live Cells (AID 955)
Outline: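 Cells were seeded at 2500 per well and incubated 5 hr. Compounds were then added for 16 hr at 37 C, followed by MultiTox-Fluor reagent for 60 min at room temperature and fluorescence reading of viable-cell protease signal.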

[9] = MultiTox-Fluor Cytotoxicity Assay - LYMP1-002 - Dead Cells (AID 960); further: nearly all actives have a fitted effect of over 60% in size
Outline: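 Cells were plated, rested 5 hr, then treated with compound dilution series for 16 hr at 37 C. After adding substrate reagent and 60 min at room temperature, dead-cell protease fluorescence gave concentration-response curves fitted by the Hill equation.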

[10] = MultiTox-Fluor Cytotoxicity Assay - LYMP1-003 - Dead Cells (AID 961); further: nearly all actives have a fitted effect of over 70% in size
Outline: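 Human lymphoblastoid LYMP1-003 cells (2500/well) were treated with compounds for 16 hr at 37 C in complete medium. Dead-cell protease release was read by bis-AAF-R110 fluorescence (Ex/Em 485/520). AC50 came from Hill fits, normalized to DMSO and 15 uM tetraoctylammonium bromide.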

[11] = MultiTox-Fluor Cytotoxicity Assay - LYMP1-003 - Live Cells (AID 962);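 further: cytotoxic hits lower the live-cell protease signal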
Outline: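 Acute cytotoxicity is scored as a drop in live-cell protease activity in human lymphoblastoid LYMP1-003 cells after 16 hr compound exposure at 37 C. AC50 values come from Hill-equation modelling of concentration-response data.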

[12] = Cell Viability - LYMP1-003 - Assay at 24 hr (AID 963)
Outline: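 Cytotoxicity is scored as a concentration-dependent fall in ATP-linked luciferase signal in human lymphoblastoid LYMP1-003 cells treated 24 hr at 37 C in complete culture medium.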

[13] = Cell Viability - LYMP1-003 - Assay at 40 hr (AID 964); further: series mostly up to about 92 µM; nearly all actives have a fitted effect of over 60% in size
Outline: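 Luminescent ATP signal (CellTiter-Glo) served as the viability read-out after 40 hr compound treatment of human lymphoblastoid LYMP1-003 cells at 37 C. Decreases in ATP were fitted with the Hill equation to give AC50.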

[14] = Cell Viability - LYMP2-003 (AID 965);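 further: cells exposed to compounds for 24 h before reading; nearly all actives have a fitted effect of over 50% in size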
Outline: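 Human lymphoblastoid cells (2500/well) were pre-incubated 5 hr at 37 C, then exposed to compounds over a concentration range for 24 hr at 37 C. Intracellular ATP was read by CellTiter-Glo luminescence; AC50 came from Hill-equation fits.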

[15] = Cell Viability - LYMP2-004 (AID 966); further: nearly all actives have a fitted effect of over 65% in size
Outline: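 qHTS cytotoxicity: human lymphoblastoid line, 24 hr compound treatment, 37 C, complete medium. Viability read as cellular ATP via luciferase luminescence; tetraoctylammonium bromide served as positive control.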

[16] = Cell Viability - LYMP2-005 (AID 967); further: series mostly up to about 92 µM
Outline: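 CellTiter-Glo luminescence (cellular ATP) read-out; LYMP2-005 lymphoblastoid cells, 2500/well, 5 h pre-incubation, then 24 h compound exposure at 37 C in complete medium. Tetraoctylammonium bromide positive control; AC50 by standard Hill fit.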

[17] = Cell Viability - LYMP2-011 (AID 969); further: nearly all actives have a fitted effect of over 60% in size
Outline: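 In this qHTS cytotoxicity format, compounds are tested across concentrations on human lymphoblastoid cells in complete medium for 24 hours at 37 C. Viability is taken as cellular ATP measured by luciferase luminescence.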

[18] = Cell Viability - LYMP2-013 (AID 970); further: series mostly up to about 92 µM; nearly all actives have a fitted effect of over 55% in size
Outline: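 Cytotoxicity is scored as a concentration-dependent drop in intracellular ATP in human lymphoblastoid cells after 24 hr compound exposure at 37 C. ATP is quantified by luciferase luminescence, and AC50 values come from Hill-equation modeling.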

[19] = Cell Viability - LYMP2-015 (AID 971); further: nearly all actives have a fitted effect of over 55% in size
Outline: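 Cells are seeded at 2500 per well and incubated 5 hr at 37 C. Compounds are added across a concentration series for 24 hr at 37 C. CellTiter-Glo is added, and luminescence is read after 30 min at room temperature.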

[20] = Cell Viability - LYMP2-017 (AID 972); further: series mostly up to about 92 µM; nearly all actives have a fitted effect of over 55% in size
Outline: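 Cytotoxicity is scored as a concentration-dependent drop in cellular ATP in a human lymphoblastoid line after 24 hr treatment at 37 C. Values are AC50s from Hill-equation modelling.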

[21] = Cell Viability - LYMP2-019 (AID 973); further: nearly all actives have a fitted effect of over 55% in size
Outline: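 Cytotoxicity is scored as a concentration-dependent drop in cellular ATP after cells (2500/well) receive compound for 24 hr at 37 C. Tetraoctylammonium bromide serves as positive control.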

[22] = Cell Viability - LYMP2-021 (AID 974)
Outline: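 Loss of cellular ATP, measured with a luciferase-based CellTiter-Glo readout, serves as the toxicity signal in human lymphoblastoid cells treated for 24 hours at 37 C. Potency is reported as AC50 from a standard Hill model.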

[23] = Cell Viability - LYMP2-023 (AID 975)
Outline: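 Steps: seed 2500 human lymphoblastoid cells per well, incubate 5 hr at 37 C, add compound for 24 hr at 37 C, add CellTiter-Glo, hold 30 min at room temperature, read luminescence. AC50 derived by Hill modelling.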

[24] = Cell Viability - LYMP2-025 (AID 976); further: series mostly up to about 92 µM
Outline: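 Acute cytotoxicity is scored as a concentration-dependent fall in intracellular ATP, measured by luciferase luminescence, in human lymphoblastoid LYMP2-025 cells exposed to compound for 24 hours at 37 C. AC50 values come from standard Hill fits.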

Measured: Potency

COC(=O)c1ccccc1C(=O)OC
inactive: all assays above
